Test results: PubChem BioAssay (EPA / NIEHS)
Records with an inconclusive call do not appear. Calls of active or inactive are those of the source. How the source made its calls, unless noted: active means hit-call score of the fitted dose curve at least 0.9, where 1 is the maximum; inconclusive means response in the unintended direction; inactive means score below 0.9.

Columns and labels:
[1] = TOX21_p53_BLA_p2_viability: Viability Assessment in the Tox21 HCT-116 p53 Agonism Beta-lactamase Assay, Phase 2 (AID 2283591);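 further: compound exposure lasted 16 h at 37 °C; actives lower the ATP signal meaning cytotoxicity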
Method in brief: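 HCT-116 p53-bla cells (4000/well) rested 5 h at 37C, then received compounds in DMSO (217-fold dilution) for 16 h at 37C, 5% CO2. After the CCF4 read, CellTiter-Glo was added; ATP luminescence was read after 30 min at room temperature.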

[2] = biological target: Cellular tumor antigen p53 (Homo sapiens) (UniProt P04637); assay: TOX21_p53_BLA_p2_ratio: Tox21 HCT-116 p53 Agonism Beta-lactamase Assay, Ratio, Phase 2 (AID 2283592)
Cellular tumor antigen p53 (Homo sapiens), sequence (P04637 whole entry, looked up): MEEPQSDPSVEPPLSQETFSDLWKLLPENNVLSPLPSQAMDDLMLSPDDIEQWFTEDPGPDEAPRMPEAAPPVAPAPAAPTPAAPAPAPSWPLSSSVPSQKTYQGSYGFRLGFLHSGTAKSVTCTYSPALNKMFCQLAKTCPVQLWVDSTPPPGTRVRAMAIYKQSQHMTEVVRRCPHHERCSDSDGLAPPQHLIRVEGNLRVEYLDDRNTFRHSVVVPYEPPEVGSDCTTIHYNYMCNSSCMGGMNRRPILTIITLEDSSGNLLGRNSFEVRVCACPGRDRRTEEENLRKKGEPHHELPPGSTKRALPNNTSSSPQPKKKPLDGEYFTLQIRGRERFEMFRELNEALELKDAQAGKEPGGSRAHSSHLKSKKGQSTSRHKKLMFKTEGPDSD
Method in brief: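 HCT116 cells carrying a p53-responsive beta-lactamase reporter were plated, incubated 5 h at 37C, then dosed with compounds in DMSO (217-fold dilution) for 16 h. CCF4-AM substrate was added for 2 h at room temperature; the 460/530 nm emission ratio gave gain-of-signal activity relative to DMSO.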

[3] = TOX21_p53_BLA_p3_viability: Viability Assessment in the Tox21 HCT-116 p53 Agonism Beta-lactamase Assay, Phase 3 (AID 2283593);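 further: cells exposed to compound for 16 h before reading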
Method in brief: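 HCT-116 cells (4000/well) rested 5 h at 37C, then got DMSO compounds by pin tool (217-fold dilution) for 16 h at 37C, 5% CO2. After the bla read, CellTiter-Glo was added and luminescence read at 30 min, room temperature.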

[4] = TOX21_p53_BLA_p4_viability: Viability Assessment in the Tox21 HCT-116 p53 Agonism Beta-lactamase Assay, Phase 4 (AID 2283597);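 further: hits lower the luminescence signal meaning cytotoxicity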
Method in brief: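 HCT116 p53-bla cells (4000/well) rested 5 h at 37C, then received compounds in DMSO (217-fold dilution) for 16 h at 37C, 5% CO2. CellTiter-Glo was added after the CCF4-AM read, and luminescence was read after 30 min at room temperature.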

[5] = biological target: Cellular tumor antigen p53 (Homo sapiens) (UniProt P04637); assay: TOX21_p53_BLA_p5_ratio: Tox21 HCT-116 p53 Agonism Beta-lactamase Assay, Ratio, Phase 5 (AID 2283599)
Method in brief: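 HCT-116 cells carrying a p53-inducible beta-lactamase reporter were seeded at 4000 cells/well and dosed after 5 h with compound in DMSO (217-fold dilution). After 16 h at 37C, CCF4-AM substrate was added for 2 h, and the 460/530 nm emission ratio was scored as gain-of-signal versus DMSO.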

[6] = biological target: Cellular tumor antigen p53 (Homo sapiens) (UniProt P04637); assay: TOX21_p53_BLA_p4_ratio: Tox21 HCT-116 p53 Agonism Beta-lactamase Assay, Ratio, Phase 4 (AID 2283601)
Method in brief: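 HCT116 cells carrying an inducible beta-lactamase reporter were plated at 4000 cells/well, rested 5 h, then exposed to compounds in DMSO (217-fold dilution) for 16 h at 37C. CCF4-AM substrate was loaded 2 h at room temperature; 460/530 nm emission ratio scored gain-of-signal versus DMSO.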

[7] = TOX21_p53_BLA_p5_viability: Viability Assessment in the Tox21 HCT-116 p53 Agonism Beta-lactamase Assay, Phase 5 (AID 2283600)
Method in brief: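 Cells were plated at 4000/well, rested 5 h at 37C, then given compounds in DMSO (217-fold dilution) for 16 h at 37C, 5% CO2. Following the CCF4-AM beta-lactamase read, CellTiter-Glo was added and luminescence was read after 30 min at room temperature.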

[8] = biological target: Thyroid hormone receptor alpha (Rattus norvegicus) + Thyroid hormone receptor beta (Rattus norvegicus) (UniProt P18113+P63059); assay: TOX21_TR_LUC_GH3_Agonist_Followup: Tox21 GH3 Thyroid Hormone Receptor Agonism Luciferase Follow-Up Assay (AID 2283939)
Thyroid hormone receptor alpha (Rattus norvegicus) + Thyroid hormone receptor beta (Rattus norvegicus), sequence (P63059 whole entry, looked up): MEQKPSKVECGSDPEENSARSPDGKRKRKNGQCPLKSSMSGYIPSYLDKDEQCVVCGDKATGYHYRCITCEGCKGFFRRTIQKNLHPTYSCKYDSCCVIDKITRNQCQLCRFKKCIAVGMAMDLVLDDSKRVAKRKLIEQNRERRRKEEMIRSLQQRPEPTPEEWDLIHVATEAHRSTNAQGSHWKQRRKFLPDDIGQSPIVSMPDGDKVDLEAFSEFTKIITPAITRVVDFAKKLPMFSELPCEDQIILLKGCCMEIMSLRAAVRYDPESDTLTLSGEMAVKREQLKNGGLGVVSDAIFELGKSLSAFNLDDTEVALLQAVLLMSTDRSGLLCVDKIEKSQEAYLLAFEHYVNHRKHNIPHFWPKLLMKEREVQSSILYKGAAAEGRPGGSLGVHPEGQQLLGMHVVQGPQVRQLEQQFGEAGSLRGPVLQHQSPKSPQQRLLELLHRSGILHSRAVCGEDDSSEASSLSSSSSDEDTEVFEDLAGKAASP
Thyroid hormone receptor alpha (Rattus norvegicus) + Thyroid hormone receptor beta (Rattus norvegicus), sequence (P18113 whole entry, looked up): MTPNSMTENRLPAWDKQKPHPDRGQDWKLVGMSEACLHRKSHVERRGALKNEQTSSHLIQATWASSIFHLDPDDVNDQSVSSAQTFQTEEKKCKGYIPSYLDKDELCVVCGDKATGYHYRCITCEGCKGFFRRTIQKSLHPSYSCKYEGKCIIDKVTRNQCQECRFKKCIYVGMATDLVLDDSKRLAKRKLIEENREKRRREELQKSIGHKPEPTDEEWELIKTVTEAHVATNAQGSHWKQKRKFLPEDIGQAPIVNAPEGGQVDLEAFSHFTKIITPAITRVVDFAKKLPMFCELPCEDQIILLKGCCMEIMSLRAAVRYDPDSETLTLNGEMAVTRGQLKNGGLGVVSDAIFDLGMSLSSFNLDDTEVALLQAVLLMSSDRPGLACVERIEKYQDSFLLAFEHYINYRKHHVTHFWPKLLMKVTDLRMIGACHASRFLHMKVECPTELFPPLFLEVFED
Method in brief: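 Rat GH3 cells (1,500/well) in serum-free assay medium, treated with 15-point series, 92 uM to 5 nM final, for 24 h at 37C. Luciferase via ONE-Glo luminescence; gain of signal fitted against DMSO, T3 positive control.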

THRA (gene 7067) = THRA (gene 7067) (UniProt P10827); assay: TOX21_TRA_COA_Agonist_Followup_ratio: Tox21 Thyroid Hormone Receptor alpha Agonism through Coactivator Recruitment Follow-Up Assay, Ratio (AID 2283948; active means hit-call score of the fitted dose curve at least 0.9, where 1 is the maximum; inactive means score below 0.9)
THRA (gene 7067), sequence (P10827 whole entry, looked up, the tested form may be a part): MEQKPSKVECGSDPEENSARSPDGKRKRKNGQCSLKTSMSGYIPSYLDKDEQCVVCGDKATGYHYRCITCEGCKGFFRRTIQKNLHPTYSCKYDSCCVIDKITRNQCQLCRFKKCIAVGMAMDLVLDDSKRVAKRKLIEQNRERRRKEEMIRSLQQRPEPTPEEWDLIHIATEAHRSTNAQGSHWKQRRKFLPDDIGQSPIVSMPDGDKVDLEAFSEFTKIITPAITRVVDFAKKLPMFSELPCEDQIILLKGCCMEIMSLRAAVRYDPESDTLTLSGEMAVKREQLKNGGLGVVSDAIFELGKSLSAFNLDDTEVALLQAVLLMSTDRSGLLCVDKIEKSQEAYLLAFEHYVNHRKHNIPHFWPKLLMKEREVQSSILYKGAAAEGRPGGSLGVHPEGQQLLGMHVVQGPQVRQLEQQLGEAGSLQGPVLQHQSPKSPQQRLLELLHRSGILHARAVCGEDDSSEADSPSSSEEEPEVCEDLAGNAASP
Method in brief: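 Read-out is the 520/495 nm emission ratio (ex 340 nm), scaled between DMSO-only wells as 0% and T3 wells as 100%. It reflects fluorescein-SRC-2 peptide recruitment to GST-TRα LBD detected via terbium anti-GST antibody.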

THRB (gene 7068) [9] = biological target: THRB (gene 7068) (UniProt P10828); assay: TOX21_TRB_BLA_Agonist_Followup_ratio: Tox21 Thyroid Hormone Receptor beta Agonism Beta-lactamase (BLA) Follow-Up Assay, Ratio (AID 2283954)
THRB (gene 7068), sequence (P10828 whole entry, looked up, the tested form may be a part): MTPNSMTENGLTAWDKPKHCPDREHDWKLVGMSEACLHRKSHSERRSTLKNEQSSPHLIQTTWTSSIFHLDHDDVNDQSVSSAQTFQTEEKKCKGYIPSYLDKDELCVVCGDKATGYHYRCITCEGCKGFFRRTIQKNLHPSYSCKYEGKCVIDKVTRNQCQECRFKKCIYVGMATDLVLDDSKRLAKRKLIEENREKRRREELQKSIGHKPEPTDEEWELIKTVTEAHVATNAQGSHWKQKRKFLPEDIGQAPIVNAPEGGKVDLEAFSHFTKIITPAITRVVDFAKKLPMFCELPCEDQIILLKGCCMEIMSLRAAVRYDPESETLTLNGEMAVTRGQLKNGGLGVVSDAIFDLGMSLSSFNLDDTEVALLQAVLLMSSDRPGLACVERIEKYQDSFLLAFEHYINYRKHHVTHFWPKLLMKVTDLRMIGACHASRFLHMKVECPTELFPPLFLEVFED
Method in brief: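 Human TRβ LBD–GAL4 DBD fusion in GeneBLAzer UAS-bla HEK293T cells; 11 concentrations in triplicate, 18 h at 37°C/5% CO2, T3 as agonist control. CCF4-AM substrate 2 h at room temperature; 460:530 nm ratio fitted for gain of signal versus DMSO.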

THRB (gene 7068) [10] = biological target: THRB (gene 7068) (UniProt P10828); assay: TOX21_TRB_COA_Agonist_Followup_ratio: Tox21 Thyroid Hormone Receptor beta Agonism through Coactivator Recruitment Follow-Up Assay, Ratio (AID 2283963; active means hit-call score of the fitted dose curve at least 0.9, where 1 is the maximum; inactive means score below 0.9)
Method in brief: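 Cell-free TR-FRET coactivator recruitment: GST-tagged TRβ LBD (5.0 nM) with 0.10% BSA incubated with compound, then fluorescein-SRC-2 peptide (200 nM) and Tb-anti-GST antibody (2 nM) added. 520:495 nm ratio normalized to DMSO (0%) and T3 (100%).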

[11] = biological target: Retinoic acid receptor RXR-alpha (Homo sapiens) (UniProt P19793); assay: TOX21_TR_RXR_BLA_Agonist_Followup_ratio: Tox21 Thyroid Hormone Receptor beta Retinoid X Receptor alpha (RXRa) Agonism Beta-lactamase (BLA) Follow-Up Assay, Ratio (AID 2283968)
Retinoic acid receptor RXR-alpha (Homo sapiens), sequence (P19793 whole entry, looked up): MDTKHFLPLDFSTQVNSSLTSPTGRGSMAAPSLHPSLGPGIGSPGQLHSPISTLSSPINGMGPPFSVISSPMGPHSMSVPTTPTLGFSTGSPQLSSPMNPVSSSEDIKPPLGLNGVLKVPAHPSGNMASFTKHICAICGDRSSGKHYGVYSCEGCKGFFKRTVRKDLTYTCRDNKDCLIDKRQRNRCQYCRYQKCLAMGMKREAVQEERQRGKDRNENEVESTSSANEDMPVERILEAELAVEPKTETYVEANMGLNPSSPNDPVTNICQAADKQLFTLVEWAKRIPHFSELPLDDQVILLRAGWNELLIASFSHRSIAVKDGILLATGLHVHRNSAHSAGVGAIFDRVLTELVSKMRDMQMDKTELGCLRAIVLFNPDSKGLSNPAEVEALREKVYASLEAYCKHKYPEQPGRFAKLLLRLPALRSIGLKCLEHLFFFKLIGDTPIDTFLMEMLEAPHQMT
Method in brief: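 RXRa-UAS-bla HEK293T cells, 5 h attachment at 37C/5% CO2, then 11 concentrations in triplicate for 16 h; 9-cis retinoic acid positive control. FRET-B/GCCF4-AM substrate 2 h at room temperature; 460:530 nm ratio, fitted for gain versus DMSO.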

[12] = TOX21_TR_RXR_BLA_Agonist_Followup_viability: Viability Assessment in the Tox21 Thyroid Hormone Receptor beta Retinoid X Receptor alpha (RXRa) Agonism Beta-lactamase (BLA) Follow-Up Assay (AID 2283970)
Method in brief: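 RXRa-UAS-bla HEK293T cells, 2,500/well in phenol red-free DMEM with 2% charcoal-stripped FBS, dosed for 16 h at 37C. Viability measured by CellTiter-Glo ATP luminescence; fitted bidirectionally against DMSO baseline, loss of signal indicating cytotoxicity.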

[13] = CCTE_Harrill_HTTr_Viability_MCF7: CCTE's 6-hour Cell Viability Assessment for the High-Throughput Transcriptomics (HTTr) Platform, in MCF-7 cells cultured in DMEM + 10% fetal bovine serum, Harrill Lab (AID 2284010; active means hit-call score of the fitted dose curve at least 0.9, where 1 is the maximum; inactive means score below 0.9)
Method in brief: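 MCF-7 cells in DMEM + 10% FBS, 384-well, exposed 6 h to an eight-point dilution series. Membrane integrity scored by high-content imaging of propidium iodide exclusion; bidirectional fit versus DMSO.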

[14] = CCTE_Harrill_HTTr_CellCount_MCF7: CCTE's Cell Proliferation Assessment for the High-Throughput Transcriptomics (HTTr) Platform, Harrill Lab (AID 2284012);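 further: cells exposed to compound for six hours; intended direction is loss of nuclei count meaning fewer cells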
Method in brief: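 MCF7 cells exposed 6 hours to an eight-point dilution series; Hoechst-stained nuclei counted by high-content imaging. Bidirectional curve fitting against DMSO baseline.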

Measured: outcome

CCN(CC)C(=O)[C@@H]1C=C2c3cccc4[nH]cc(c34)C[C@H]2N(C)C1
inactive: [1] | [2] | [3] | [4] | [5] | [6]

Clc1c(Cl)c(Cl)c(Cl)c(Cl)c1Cl
inactive: [1] | [2] | [3] | [4] | [7] | [6]

CC(C)(C)NCC(O)c1ccccc1Cl (configuration not stated)
inactive: [1] | [2] | [3] | [5] | [6]

CNC(=O)ON=C(CSC)C(C)(C)C
not listed: [6]
inactive: all other assays above

Cc1nnc2n1-c1ccc(Cl)cc1C(c1ccccc1Cl)=NC2
inactive: [1] | [2] | [3] | [4] | [7]

O=NN1CCNCC1
inactive: [1] | [2] | [3] | [4] | [7] | [6]

O=C(O)c1ccc2[nH]cc(CCCCN3CC=C(c4ccccc4)CC3)c2c1
inactive: [1] | [2] | [3] | [5] | [6]
